We go through 5 molecules from ChEMBL document CHEMBL3988442, “University of Dundee, Small-Polar-MMV Screening Library” (2021).

Holding throughout (parameters): scale not given: direction of the effect not stated beside the values
Experiment [1] deals with Protein translocase subunit SecA (Escherichia coli (strain K12)) (UniProt P10408). The experiment in a line: Assay to Identify E. coli SecA ATPase Inhibitors. The experiment is classed as functional. Particulars: 30 µM.
The target in experiment [2] is T1, Ubiquitin-activating enzyme e1, putative (Leishmania donovani (strain BPK282A1)) (UniProt E9BSI1).
T1 sequence (whole entry): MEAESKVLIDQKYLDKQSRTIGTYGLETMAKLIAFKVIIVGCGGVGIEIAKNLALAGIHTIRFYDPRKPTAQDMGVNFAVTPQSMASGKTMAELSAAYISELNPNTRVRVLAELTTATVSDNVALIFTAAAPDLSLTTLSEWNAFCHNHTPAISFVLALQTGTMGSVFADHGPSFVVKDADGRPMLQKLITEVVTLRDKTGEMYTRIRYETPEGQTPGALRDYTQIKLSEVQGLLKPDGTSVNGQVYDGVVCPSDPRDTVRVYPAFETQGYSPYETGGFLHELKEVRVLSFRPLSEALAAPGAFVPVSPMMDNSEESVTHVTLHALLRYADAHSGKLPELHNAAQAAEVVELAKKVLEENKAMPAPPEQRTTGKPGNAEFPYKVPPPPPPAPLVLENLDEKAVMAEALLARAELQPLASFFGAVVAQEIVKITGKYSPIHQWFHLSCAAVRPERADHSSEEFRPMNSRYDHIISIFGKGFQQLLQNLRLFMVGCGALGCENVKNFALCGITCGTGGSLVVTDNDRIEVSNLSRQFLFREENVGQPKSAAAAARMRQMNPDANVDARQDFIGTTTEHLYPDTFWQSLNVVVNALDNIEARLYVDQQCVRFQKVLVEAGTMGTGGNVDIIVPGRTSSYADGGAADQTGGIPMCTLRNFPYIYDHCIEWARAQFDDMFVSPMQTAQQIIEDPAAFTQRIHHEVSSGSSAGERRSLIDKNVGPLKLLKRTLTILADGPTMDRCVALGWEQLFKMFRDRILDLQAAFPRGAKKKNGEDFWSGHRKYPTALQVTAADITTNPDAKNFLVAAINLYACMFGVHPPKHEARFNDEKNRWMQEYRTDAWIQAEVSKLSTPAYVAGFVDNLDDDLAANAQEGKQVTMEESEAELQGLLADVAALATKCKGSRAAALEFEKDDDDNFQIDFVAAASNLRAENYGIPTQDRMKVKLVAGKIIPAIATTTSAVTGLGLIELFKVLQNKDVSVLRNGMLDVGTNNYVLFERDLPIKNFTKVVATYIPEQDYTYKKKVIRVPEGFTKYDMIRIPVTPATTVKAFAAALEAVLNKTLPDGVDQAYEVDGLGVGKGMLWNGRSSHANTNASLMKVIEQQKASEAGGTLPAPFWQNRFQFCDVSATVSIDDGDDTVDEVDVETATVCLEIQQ
The experiment can be described thus: Leishmania donovani Ubiquitin Activating Enzyme (LdE1). The experiment is classed as functional. Particulars: 30 µM.

Experiment [3] deals with T2, Aspartate--tRNA(Asp/Asn) ligase (Mycobacterium tuberculosis (strain ATCC 25618 / H37Rv)) (UniProt P9WFW3).
T2 sequence (whole entry): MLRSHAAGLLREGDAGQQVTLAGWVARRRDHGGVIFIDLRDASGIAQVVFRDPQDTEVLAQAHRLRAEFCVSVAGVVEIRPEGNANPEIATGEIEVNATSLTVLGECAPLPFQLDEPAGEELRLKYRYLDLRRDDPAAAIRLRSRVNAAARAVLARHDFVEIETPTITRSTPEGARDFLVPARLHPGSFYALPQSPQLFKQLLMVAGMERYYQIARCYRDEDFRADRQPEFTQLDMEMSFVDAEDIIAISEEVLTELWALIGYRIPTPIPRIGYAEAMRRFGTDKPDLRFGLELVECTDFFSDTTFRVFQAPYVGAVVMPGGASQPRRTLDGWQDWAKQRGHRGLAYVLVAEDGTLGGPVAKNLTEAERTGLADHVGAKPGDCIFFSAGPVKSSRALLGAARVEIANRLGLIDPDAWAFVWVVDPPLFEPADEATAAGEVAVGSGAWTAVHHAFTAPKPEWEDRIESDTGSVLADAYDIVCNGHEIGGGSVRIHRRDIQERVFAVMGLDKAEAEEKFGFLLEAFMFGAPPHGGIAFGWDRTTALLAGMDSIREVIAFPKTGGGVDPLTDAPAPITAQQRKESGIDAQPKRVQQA
The experiment can be described thus: Assay for Asp RNA synthetase-1 from Mycobacterium tuberculosis. In kind it is functional. Particulars: 30 µM.

Experiment [4] concerns the target AMP-activated protein kinase, AMPK (Homo sapiens) (UniProt P54646+O43741+P54619+Q9UGJ0+Q9Y478+Q13131+Q9UGI9). The experiment in a line: AMP-dependent Kinase enzyme assay. An in vitro enzyme assay that detects ADP turnover that is directly proportional to AMPK activity. This uses naive AMPK that is activated during the assay with MK-8722. In kind it is functional. Particulars: 30 µM.

Experiment [5] addresses Sialic acid-binding Ig-like lectin 9 (Homo sapiens) (UniProt Q9Y336). The experiment can be described thus: Hs-Siglec9 ALPHAscreen SOP 20170721. Particulars: 10 µM. Background: Alpha assays give light when donor and acceptor beads are brought close together.
The subject of a further experiment is Trypanosoma cruzi. The experiment can be described thus: Trypanosoma cruzi phosphomannomutase and mannose-1-phosphate guanylyltransferase assay. In kind it is functional. Particulars: 10 µM.
Experiment [6] concerns the target T3, Arginase-2, mitochondrial (Homo sapiens) (UniProt P78540).
T3 sequence (whole entry): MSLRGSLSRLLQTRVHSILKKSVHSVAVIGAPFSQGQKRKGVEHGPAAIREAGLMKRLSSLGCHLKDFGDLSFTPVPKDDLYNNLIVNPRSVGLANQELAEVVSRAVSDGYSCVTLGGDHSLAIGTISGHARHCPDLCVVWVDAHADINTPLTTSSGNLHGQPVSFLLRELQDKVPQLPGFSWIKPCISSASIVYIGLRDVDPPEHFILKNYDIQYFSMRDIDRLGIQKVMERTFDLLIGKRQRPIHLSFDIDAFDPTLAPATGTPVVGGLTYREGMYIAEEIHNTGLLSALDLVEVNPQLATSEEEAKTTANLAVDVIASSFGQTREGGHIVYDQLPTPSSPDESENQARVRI
The experiment can be described thus: in vitro enzyme assay to detect the production of urea directly proportional to the activity of Arginase II. Note: in the data most compounds retested in dose-response had high values. In kind it is functional. Particulars: 33.3 µM.

Experiment [7] addresses T4, Proteasome subunit beta (Trypanosoma cruzi) (UniProt O96673).
T4 sequence (whole entry): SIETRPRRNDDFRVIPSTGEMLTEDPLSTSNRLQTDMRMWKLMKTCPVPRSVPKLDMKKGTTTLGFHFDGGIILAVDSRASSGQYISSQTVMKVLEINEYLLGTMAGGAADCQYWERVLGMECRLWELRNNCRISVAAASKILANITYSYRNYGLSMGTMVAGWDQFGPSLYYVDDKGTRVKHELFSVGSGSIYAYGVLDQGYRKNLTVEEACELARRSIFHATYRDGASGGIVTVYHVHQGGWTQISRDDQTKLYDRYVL
The experiment in a line: Trypanosoma cruzi proteasome chymotrypsin-like activity (TcProtChymo) assay. Note: in the data most compounds retested in dose-response had high values. The experiment is classed as functional. Particulars: 9.37 µM.

For a further experiment, the species on record is Homo sapiens. The experiment can be described thus: To identify inhibition of the IFN signalling (Jak-Stat) pathway via expression of an eGFP reporter gene under the control of an IFN-stimulated response element (ISRE) containing MxA promoter. The experiment is classed as functional. Particulars: 30 µM. (A reporter such as luciferase makes a cellular process visible.)

In experiment [8] the target is Shiga toxin 2 (Escherichia coli O157:H7) (UniProt P09385+P09386). The experiment in a line: E. coli 0.157:H7 Shiga Toxin SOP - stx2 screening assay. Particulars: 30 µM. In kind it is functional.
Experiment [9] addresses T5, Tyrosyl-tRNA synthetase, putative (Trypanosoma cruzi (strain CL Brener)) (UniProt Q4DSP6).
T5 sequence (whole entry): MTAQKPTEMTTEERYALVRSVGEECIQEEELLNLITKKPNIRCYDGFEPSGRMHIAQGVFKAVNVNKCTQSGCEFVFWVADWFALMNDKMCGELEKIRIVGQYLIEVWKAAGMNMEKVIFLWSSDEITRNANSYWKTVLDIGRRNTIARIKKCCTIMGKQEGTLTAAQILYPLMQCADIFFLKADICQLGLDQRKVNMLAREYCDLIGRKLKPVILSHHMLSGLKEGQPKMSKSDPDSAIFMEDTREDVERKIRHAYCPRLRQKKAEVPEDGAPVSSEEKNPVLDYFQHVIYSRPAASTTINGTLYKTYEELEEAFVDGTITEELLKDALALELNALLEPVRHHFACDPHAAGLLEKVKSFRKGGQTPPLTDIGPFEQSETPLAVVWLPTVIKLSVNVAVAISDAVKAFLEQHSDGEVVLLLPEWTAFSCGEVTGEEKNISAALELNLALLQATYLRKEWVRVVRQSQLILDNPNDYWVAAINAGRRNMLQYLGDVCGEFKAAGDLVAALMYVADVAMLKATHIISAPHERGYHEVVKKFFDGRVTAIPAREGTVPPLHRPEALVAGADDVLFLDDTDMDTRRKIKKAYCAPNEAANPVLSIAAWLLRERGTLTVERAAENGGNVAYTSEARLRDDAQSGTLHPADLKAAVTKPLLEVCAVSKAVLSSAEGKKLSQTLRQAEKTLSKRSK
The experiment in a line: Trypanosoma cruzi tyrosyl tRNA synthetase (TcYRS) _High Tyrosine SOP. Note: in the data most compounds retested in dose-response had high values. In kind it is functional. Particulars: 30 µM.

Experiment [10] deals with T5, Tyrosyl-tRNA synthetase, putative (Trypanosoma cruzi (strain CL Brener)). The experiment in a line: Trypanosoma cruzi tyrosyl tRNA synthetase (TcYRS) SOP. The experiment is classed as functional. Particulars: 30 µM.
Experiment [11] concerns the target Chromo domain-containing protein 1 (Saccharomyces cerevisiae (strain ATCC 204508 / S288c) (Baker's yeast)) (UniProt P32657). The experiment can be described thus: ScCHD-1 Enzyme Inhibition Assay. Note: in the data most compounds retested in dose-response had high values. In kind it is functional. Particulars: 30 µM.

For some assays here: Measured potencies and affinities stand elsewhere.

Sialic acid-binding Ig-like lectin 9 (Homo sapiens), sequence (Q9Y336 whole entry): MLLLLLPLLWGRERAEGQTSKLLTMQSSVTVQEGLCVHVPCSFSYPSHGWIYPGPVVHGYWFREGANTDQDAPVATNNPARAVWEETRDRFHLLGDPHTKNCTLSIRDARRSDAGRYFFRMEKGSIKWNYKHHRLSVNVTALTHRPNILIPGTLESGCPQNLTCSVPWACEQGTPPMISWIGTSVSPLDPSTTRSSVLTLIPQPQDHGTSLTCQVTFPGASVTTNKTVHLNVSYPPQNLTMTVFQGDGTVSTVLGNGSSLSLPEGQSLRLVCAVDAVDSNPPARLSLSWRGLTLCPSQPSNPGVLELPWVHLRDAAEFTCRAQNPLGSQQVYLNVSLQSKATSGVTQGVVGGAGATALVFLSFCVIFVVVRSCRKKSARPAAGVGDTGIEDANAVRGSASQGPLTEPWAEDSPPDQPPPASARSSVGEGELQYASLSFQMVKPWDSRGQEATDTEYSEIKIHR
Chromo domain-containing protein 1 (Saccharomyces cerevisiae (strain ATCC 204508 / S288c) (Baker's yeast)), sequence (P32657 whole entry, the tested form may be a part): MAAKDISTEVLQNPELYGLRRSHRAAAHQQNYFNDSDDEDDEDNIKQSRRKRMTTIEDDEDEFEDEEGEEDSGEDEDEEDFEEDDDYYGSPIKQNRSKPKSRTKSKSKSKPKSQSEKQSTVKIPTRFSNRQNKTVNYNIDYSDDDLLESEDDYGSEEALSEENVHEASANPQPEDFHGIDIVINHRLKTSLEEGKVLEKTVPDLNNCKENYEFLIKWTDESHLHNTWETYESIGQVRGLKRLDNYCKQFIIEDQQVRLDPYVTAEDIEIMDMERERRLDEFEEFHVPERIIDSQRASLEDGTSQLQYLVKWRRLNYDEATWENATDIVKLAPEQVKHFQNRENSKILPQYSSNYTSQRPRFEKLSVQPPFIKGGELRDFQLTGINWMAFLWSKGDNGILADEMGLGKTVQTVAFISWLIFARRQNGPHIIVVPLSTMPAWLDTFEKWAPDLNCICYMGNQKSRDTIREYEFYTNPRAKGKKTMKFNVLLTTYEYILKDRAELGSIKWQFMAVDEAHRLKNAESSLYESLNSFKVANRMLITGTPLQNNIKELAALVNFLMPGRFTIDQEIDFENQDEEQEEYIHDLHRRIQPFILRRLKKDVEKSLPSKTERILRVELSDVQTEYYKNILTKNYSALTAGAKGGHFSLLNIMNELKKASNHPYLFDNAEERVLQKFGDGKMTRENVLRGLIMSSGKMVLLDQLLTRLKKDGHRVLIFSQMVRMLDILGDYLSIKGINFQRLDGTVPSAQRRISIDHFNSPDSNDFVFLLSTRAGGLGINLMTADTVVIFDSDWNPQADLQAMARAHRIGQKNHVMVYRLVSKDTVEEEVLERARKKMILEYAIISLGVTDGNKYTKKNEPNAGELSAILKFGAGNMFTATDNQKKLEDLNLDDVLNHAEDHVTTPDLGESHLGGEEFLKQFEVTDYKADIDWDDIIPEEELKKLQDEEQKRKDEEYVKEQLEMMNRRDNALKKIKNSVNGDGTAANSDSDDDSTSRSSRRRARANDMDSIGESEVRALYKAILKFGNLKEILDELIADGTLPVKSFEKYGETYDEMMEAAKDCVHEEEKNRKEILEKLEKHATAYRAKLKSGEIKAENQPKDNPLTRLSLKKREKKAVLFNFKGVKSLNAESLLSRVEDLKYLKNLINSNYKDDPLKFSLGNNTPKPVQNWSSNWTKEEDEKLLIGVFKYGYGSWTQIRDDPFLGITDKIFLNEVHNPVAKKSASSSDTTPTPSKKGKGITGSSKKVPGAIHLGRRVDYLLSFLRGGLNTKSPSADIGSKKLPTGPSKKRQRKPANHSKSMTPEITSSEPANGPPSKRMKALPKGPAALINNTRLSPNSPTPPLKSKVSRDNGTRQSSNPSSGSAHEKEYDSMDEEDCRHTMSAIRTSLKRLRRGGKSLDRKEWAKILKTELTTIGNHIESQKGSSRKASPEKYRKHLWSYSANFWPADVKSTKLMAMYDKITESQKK
Protein translocase subunit SecA (Escherichia coli (strain K12)), sequence (P10408 whole entry): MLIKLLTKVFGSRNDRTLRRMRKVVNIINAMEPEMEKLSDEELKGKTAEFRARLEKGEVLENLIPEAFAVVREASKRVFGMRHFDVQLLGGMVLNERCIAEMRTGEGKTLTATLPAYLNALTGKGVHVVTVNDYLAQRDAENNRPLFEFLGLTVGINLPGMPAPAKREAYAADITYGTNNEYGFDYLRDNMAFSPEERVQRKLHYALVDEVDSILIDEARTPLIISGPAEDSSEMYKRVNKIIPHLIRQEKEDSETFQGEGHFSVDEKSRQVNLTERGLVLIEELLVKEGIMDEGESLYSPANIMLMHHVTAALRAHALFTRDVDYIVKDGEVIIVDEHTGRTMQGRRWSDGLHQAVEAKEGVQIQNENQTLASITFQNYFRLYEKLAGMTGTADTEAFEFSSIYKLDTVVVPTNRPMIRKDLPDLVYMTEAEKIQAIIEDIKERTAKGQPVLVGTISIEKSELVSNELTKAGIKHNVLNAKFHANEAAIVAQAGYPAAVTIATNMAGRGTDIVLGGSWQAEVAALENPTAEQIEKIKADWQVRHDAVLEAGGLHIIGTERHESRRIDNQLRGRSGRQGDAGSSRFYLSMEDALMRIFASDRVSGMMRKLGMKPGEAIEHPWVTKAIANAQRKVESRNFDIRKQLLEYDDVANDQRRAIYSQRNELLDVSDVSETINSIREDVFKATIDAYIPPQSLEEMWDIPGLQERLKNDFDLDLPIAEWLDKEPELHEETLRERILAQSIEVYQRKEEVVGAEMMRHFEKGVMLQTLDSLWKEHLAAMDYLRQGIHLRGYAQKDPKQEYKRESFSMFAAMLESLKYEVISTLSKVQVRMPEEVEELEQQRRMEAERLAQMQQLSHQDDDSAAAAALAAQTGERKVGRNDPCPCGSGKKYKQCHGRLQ

As to `CNC(=O)CN1CCOCC2(CCCN(Cc3cccnc3)C2)C1` (stereo not given), the Percent Effect in experiment [1] is -1.67%; in [2], -2.7%; in [3], 2.13%; in experiment [4] it was 2.03%; in experiment [5], -2.12%; with Trypanosoma cruzi, -4.1%. For the same molecule, the Percent Effect is -0.833% in [6]; 0.93% in [7]; -2.53% in the experiment filed under Homo sapiens; -22.5% in experiment [8]; 6.93% in experiment [9]; 1.22% in [10]. Also, in experiment [11], the Percent Effect is 3.52%.

Take `O=C(NC1CCC1)[C@@H]1C[C@@H]2CCN(Cc3ccncc3)C[C@H]2O1`: the Percent Effect in experiment [1] was -4.4%; in experiment [2], 8%; in experiment [3], -3.87%; in experiment [4], 0.172%; in [5], 2.75%; with Trypanosoma cruzi, 5.79%. In addition, the Percent Effect in experiment [6] is -52.1%; in experiment [7], 8.21%; in the experiment listed under Homo sapiens, 21.8%; in [8], 1.98%; in [9], 4.17%; in [10], 12.5%. Moreover, the Percent Effect in experiment [11] is -8.66%.

Regarding `Cc1cccc(C(=O)N2C[C@@H]3OCCN(C(C)C)[C@@H]3C2)n1`, the Percent Effect was -0.342% in experiment [1]; 0% in experiment [2]; 2.88% in [3]; 1.78% in experiment [4]; 5.46% in experiment [5]; 1.74% in the experiment on Trypanosoma cruzi. Besides, the Percent Effect in experiment [6] is -50%; in [7], 5.81%; in the experiment listed under Homo sapiens it was -20.9%; in [8] it was -1.16%; in experiment [9], -26%; in experiment [10], 2.5%. The Percent Effect in experiment [11] came to 0.0349%.

`Cc1ccc(N2CCO[C@H]3CN(CC4CC4)C[C@H]32)nn1`: the Percent Effect in experiment [1] was -4.5%; in [2] it was 2.7%; in experiment [3] it was -6.1%; in [4] it was 0.95%; in experiment [5] it was -5.02%; in the experiment on Trypanosoma cruzi, 7.14%. Also, the Percent Effect is -0.319% in experiment [6]; 19.6% in experiment [7]; -33.8% in the experiment filed under Homo sapiens; 1.42% in experiment [8]; 1.08% in experiment [9]; 7.69% in experiment [10]. The Percent Effect in experiment [11] is 5.67%.

On to `O=C(Nc1cccnc1)[C@H]1CN(Cc2nccs2)C[C@H]2OCC[C@@H]12`, for which the Percent Effect was -4.22% in [1]; 2.67% in experiment [2]; -1.01% in experiment [3]; 6.75% in experiment [4]; -6.59% in experiment [5]; -0.591% with Trypanosoma cruzi. The Percent Effect in experiment [6] was -0.233%; in [7] it was 3.61%; in the experiment filed under Homo sapiens it was 15%; in experiment [8] it was -17.1%; in experiment [9], -2.13%; in experiment [10], -6.41%. The Percent Effect in experiment [11] came out at 2.83%.
